# Measured values taken from PMC8384837, “Expanding the binding specificity for RNA recognition by a PUF domain”.
# Residue numbers refer to the chain shown, from its start.
# Tests used:
# Assay in all cases: yeast three-hybrid, YBZ-1, SC-Leu-His + 0.5 mM 3-AT, 4 days
# Conditions in all cases: tags: N-Gal4 AD-HA kept; label: inside an RPR1-promoter hybrid RNA with tandem MS2 sites; ssRNA
# PUM1 PUF domain R3-RIG = PUM1 PUF domain R3-RIG (Homo sapiens, UniProt Q14671 828-1176, C935R;R936I;Q939G)
# Summary of the method: (§1)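 Each repeat of the Pumilio-1 PUF domain was randomized at its three base-contacting residues, and these libraries were co-expressed from a centromeric plasmid with matching RNA elements in strain YBZ-1. After four days on SC-Leu (input) or SC-Leu-His + 0.5 mM 3-AT (selection), the repeat regions were PCR-amplified and Illumina-sequenced. The interaction score compares variant frequency between input and selection as a log change, computed in log2 with a pseudocount of 1 for absent variants.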
# PUM1 PUF domain R3-RTC = PUM1 PUF domain R3-RTC (Homo sapiens, UniProt Q14671 828-1176, C935R;R936T;Q939C)
# Summary of the method: as §1
# PUM1 PUF domain R8-TWK = PUM1 PUF domain R8-TWK (Homo sapiens, UniProt Q14671 828-1176, N1122T;Y1123W;Q1126K)
# Sequence of PUM1 PUF domain R8-TWK (Q14671 828-1176 N1122T/Y1123W/Q1126K): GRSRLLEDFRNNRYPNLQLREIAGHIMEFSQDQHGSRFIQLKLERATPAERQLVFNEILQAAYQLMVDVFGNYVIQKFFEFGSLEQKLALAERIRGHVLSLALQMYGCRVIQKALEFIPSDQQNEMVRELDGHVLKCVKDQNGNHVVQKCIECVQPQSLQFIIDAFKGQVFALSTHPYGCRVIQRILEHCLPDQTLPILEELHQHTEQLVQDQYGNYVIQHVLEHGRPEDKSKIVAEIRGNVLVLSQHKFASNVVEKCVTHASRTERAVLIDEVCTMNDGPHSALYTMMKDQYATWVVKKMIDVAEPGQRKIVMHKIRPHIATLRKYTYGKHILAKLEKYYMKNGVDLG
# Summary of the method: as §1
# PUM1 PUF domain R6-HFR = molecular target: T1, PUM1 PUF domain R6-HFR (Homo sapiens, UniProt Q14671 828-1176, N1043H;Y1044F;Q1047R)
# T1 sequence: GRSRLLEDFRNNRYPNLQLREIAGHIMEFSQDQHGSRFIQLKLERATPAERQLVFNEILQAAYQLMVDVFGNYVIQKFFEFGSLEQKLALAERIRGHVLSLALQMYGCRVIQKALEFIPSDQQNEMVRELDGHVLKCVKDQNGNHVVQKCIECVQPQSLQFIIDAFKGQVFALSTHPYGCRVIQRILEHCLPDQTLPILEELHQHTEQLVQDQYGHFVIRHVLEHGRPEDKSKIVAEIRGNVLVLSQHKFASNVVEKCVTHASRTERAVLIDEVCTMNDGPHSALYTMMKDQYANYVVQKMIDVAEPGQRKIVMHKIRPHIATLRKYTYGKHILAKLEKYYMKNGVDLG
# Summary of the method: as §1
# PUM1 PUF domain R6-KWK = molecular target: T2, PUM1 PUF domain R6-KWK (Homo sapiens, UniProt Q14671 828-1176, N1043K;Y1044W;Q1047K)
# T2 sequence: T1 sequence with H216K, F217W, R220K
# Summary of the method: as §1
# PUM1 PUF domain R8-LYW = PUM1 PUF domain R8-LYW (Homo sapiens, UniProt Q14671 828-1176, N1122L;Q1126W)
# Summary of the method: as §1
# PUM1 PUF domain R8-LHR = PUM1 PUF domain R8-LHR (Homo sapiens, UniProt Q14671 828-1176, N1122L;Y1123H;Q1126R)
# Summary of the method: as §1
# PUM1 PUF domain R5-RFK = PUM1 PUF domain R5-RFK (Homo sapiens, UniProt Q14671 828-1176, C1007R;R1008F;Q1011K)
# Summary of the method: as §1
# PUM1 PUF domain R5-CHM = PUM1 PUF domain R5-CHM (Homo sapiens, UniProt Q14671 828-1176, R1008H;Q1011M)
# Summary of the method: as §1
# PUM1 PUF domain R8-RYD = PUM1 PUF domain R8-RYD (Homo sapiens, UniProt Q14671 828-1176, N1122R;Q1126D)
# Summary of the method: as §1
# PUM1 PUF domain R8-DYC = PUM1 PUF domain R8-DYC (Homo sapiens, UniProt Q14671 828-1176, N1122D;Q1126C)
# Summary of the method: as §1
# PUM1 PUF domain R7-RRC = PUM1 PUF domain R7-RRC (Homo sapiens, UniProt Q14671 828-1176, S1079R;N1080R;E1083C)
# Summary of the method: as §1
# PUM1 PUF domain R1-GGQ = PUM1 PUF domain R1-GGQ (Homo sapiens, UniProt Q14671 828-1176, S863G;R864G)
# Summary of the method: as §1
# PUM1 PUF domain R1-YLR = PUM1 PUF domain R1-YLR (Homo sapiens, UniProt Q14671 828-1176, S863Y;R864L;Q867R)
# Summary of the method: as §1
# PUM1 PUF domain R3-WCL = PUM1 PUF domain R3-WCL (Homo sapiens, UniProt Q14671 828-1176, C935W;R936C;Q939L)
# Summary of the method: as §1
sequence,measurement,setting,value
GGCUAGAACUAGUGGAUCCCCCGGCGCCCGGCGGCUCGAGCCCGGGUAAGUGUAAUUAGUCUGCAUGCCGCCGGGCGCCAUGCCUGCAGGUCGACUCUAGAAAACAUG,binding signal,PUM1 PUF domain R3-RIG,2.45 log2 enrichment (interaction score)
same,binding signal,PUM1 PUF domain R3-RTC,3.59 log2 enrichment (interaction score)
GGCUAGAACUAGUGGAUCCCCCGGCGCCCGGCGGCUCGAGCCCGGGUAAGUGUAAAUAGUCUGCAUGCCGCCGGGCGCCAUGCCUGCAGGUCGACUCUAGAAAACAUG,binding signal,PUM1 PUF domain R8-TWK,5.8 log2 enrichment (interaction score)
same,binding signal,PUM1 PUF domain R6-HFR,6.79 log2 enrichment (interaction score)
same,binding signal,PUM1 PUF domain R6-KWK,4.71 log2 enrichment (interaction score)
same,binding signal,PUM1 PUF domain R8-LYW,2.44 log2 enrichment (interaction score)
same,binding signal,PUM1 PUF domain R8-LHR,2.47 log2 enrichment (interaction score)
same,binding signal,PUM1 PUF domain R5-RFK,4.34 log2 enrichment (interaction score)
same,binding signal,PUM1 PUF domain R5-CHM,2.96 log2 enrichment (interaction score)
GGCUAGAACUAGUGGAUCCCCCGGCGCCCGGCGGCUCGAGCCCGGGUAAGCGUAAAUAGUCUGCAUGCCGCCGGGCGCCAUGCCUGCAGGUCGACUCUAGAAAACAUG,binding signal,PUM1 PUF domain R8-TWK,2.23 log2 enrichment (interaction score)
same,binding signal,PUM1 PUF domain R8-LYW,3.09 log2 enrichment (interaction score)
same,binding signal,PUM1 PUF domain R8-RYD,4.23 log2 enrichment (interaction score)
same,binding signal,PUM1 PUF domain R8-LHR,4.05 log2 enrichment (interaction score)
same,binding signal,PUM1 PUF domain R8-DYC,4.43 log2 enrichment (interaction score)
GGCUAGAACUAGUGGAUCCCCCGGCGCCCGGCGGCUCGAGCCCGGGUAAGUUUAAAUAGUCUGCAUGCCGCCGGGCGCCAUGCCUGCAGGUCGACUCUAGAAAACAUG,binding signal,PUM1 PUF domain R7-RRC,4.95 log2 enrichment (interaction score)
GGCUAGAACUAGUGGAUCCCCCGGCGCCCGGCGGCUCGAGCCCGGGUAAGUCUAAAUAGUCUGCAUGCCGCCGGGCGCCAUGCCUGCAGGUCGACUCUAGAAAACAUG,binding signal,PUM1 PUF domain R7-RRC,4.91 log2 enrichment (interaction score)
GGCUAGAACUAGUGGAUCCCCCGGCGCCCGGCGGCUCGAGCCCGGGUAAGUGUCAAUAGUCUGCAUGCCGCCGGGCGCCAUGCCUGCAGGUCGACUCUAGAAAACAUG,binding signal,PUM1 PUF domain R5-RFK,5.3 log2 enrichment (interaction score)
GGCUAGAACUAGUGGAUCCCCCGGCGCCCGGCGGCUCGAGCCCGGGUAAGUGUAAAUUGUCUGCAUGCCGCCGGGCGCCAUGCCUGCAGGUCGACUCUAGAAAACAUG,binding signal,PUM1 PUF domain R1-GGQ,2.33 log2 enrichment (interaction score)
same,binding signal,PUM1 PUF domain R1-YLR,5.29 log2 enrichment (interaction score)
GGCUAGAACUAGUGGAUCCCCCGGCGCCCGGCGGCUCGAGCCCGGGUAAGUGUAAGUAGUCUGCAUGCCGCCGGGCGCCAUGCCUGCAGGUCGACUCUAGAAAACAUG,binding signal,PUM1 PUF domain R3-WCL,3.36 log2 enrichment (interaction score)
same,binding signal,PUM1 PUF domain R3-RIG,3.19 log2 enrichment (interaction score)
